Sampled rows, rich in hits. Any-hit rate of the full collection: about 3.7%.
TCR act: activators of T cell receptors; primary human leukocytes, anti-CD3, IL-2 HTRF, 48 h; Potency, µM (series often up to 9.22 µM), inactives show top-dose activation of IL-2 secretion, most hits filed as activators; 330,000 tested, under 10 active; AID 504894; further: % of control where 0% means no effect
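Compounds are tested in HTS on primary human leukocytes co-incubated with a-CD3 beads for 48 hr. IL-2 output is measured by time-resolved FRET.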
WRN inhibitor: blocks human WRN helicase; Q14191; Potency, µM (highest dose often 114 µM), without a hit: top-dose activity change, negative = inhibition, actives largely listed as inhibitors; WRN helicase unwinding, fluorescent forked duplex, kinetic; 360,000 compounds, 0.46% hits; further: potency means the concentration at half of the fitted maximal effect; on the % scale 0 is the no-effect control and ±100 the full control effect; nearly all actives have a fitted effect of over 55% in size
Target sequence (Q14191 whole entry, looked up): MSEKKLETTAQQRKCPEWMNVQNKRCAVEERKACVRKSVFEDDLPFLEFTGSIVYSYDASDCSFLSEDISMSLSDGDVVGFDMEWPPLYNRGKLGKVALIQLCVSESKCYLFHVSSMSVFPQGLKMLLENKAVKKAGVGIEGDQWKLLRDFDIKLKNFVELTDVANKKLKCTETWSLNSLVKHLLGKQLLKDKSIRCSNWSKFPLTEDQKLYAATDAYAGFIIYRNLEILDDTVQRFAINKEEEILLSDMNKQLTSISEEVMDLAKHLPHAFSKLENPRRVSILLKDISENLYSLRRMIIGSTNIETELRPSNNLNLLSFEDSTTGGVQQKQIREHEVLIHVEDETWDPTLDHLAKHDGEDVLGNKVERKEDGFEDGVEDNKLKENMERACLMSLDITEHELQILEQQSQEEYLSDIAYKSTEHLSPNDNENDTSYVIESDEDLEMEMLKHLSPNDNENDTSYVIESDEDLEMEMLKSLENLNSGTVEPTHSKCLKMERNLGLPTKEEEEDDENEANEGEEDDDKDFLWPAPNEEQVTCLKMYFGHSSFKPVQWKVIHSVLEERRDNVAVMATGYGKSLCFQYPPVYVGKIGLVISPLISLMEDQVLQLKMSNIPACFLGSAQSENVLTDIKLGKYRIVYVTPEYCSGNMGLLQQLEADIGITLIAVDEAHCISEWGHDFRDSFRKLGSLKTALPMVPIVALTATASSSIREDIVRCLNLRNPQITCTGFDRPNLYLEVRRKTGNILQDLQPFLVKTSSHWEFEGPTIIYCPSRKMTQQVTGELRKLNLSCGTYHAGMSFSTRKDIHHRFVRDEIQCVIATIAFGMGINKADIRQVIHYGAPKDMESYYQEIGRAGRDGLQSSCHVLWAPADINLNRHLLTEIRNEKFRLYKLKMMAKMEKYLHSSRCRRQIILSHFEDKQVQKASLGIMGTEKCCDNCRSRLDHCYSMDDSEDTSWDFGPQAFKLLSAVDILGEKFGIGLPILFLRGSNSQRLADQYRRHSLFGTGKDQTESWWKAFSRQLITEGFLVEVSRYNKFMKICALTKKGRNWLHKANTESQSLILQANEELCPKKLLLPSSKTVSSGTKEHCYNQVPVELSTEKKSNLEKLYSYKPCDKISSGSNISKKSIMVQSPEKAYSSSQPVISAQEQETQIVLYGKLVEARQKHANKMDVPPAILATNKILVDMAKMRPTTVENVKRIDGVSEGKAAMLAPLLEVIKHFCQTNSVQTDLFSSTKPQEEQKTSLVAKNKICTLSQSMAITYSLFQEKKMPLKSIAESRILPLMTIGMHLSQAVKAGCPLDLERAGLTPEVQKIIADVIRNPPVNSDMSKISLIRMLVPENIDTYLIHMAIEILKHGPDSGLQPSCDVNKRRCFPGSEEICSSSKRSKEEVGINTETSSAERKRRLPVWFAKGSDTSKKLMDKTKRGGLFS
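Kinetic red-fluorescence monitoring (525/598 nm) tracks WRN helicase activity after 100 nM fluorophore-quencher forked duplex and 2 mM ATP are added to 20 nM enzyme pretreated 15 min at room temperature with compound.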
PI5P4K alpha inh: inhibitors of human PI5P4K alpha; AID 652105; PI5P4Kalpha enzyme, ADP-Glo luminescence, 60 min; hits give low values; max response, %; 330,000 compounds, 1.2% hits; P48426; active means max response of -50% or lower; inconclusive means between -30% and -50%; inactive means -30% or higher; further: value at the top dose of about 77 µM; on the % scale 0 is the no-effect control and ±100 the full control effect
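ADP-Glo luminescence end-point read after a 60 min room-temperature kinase reaction of PI5P4Kalpha plus substrate, initiated with ATP at 5 microM final. Buffer: 0.038 M HEPES pH 7.4, EGTA, 0.1% CHAPS, 5% DMSO.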
VDR inh: blocks the human vitamin D receptor; VDR-SRC2-3 peptide fluorescence polarization, 2 h; Potency, µM, without a hit: max response, negative = inhibition, most hits filed as inhibitors; P11473; 400,000 compounds, 0.93% hits; further: potency means the concentration at half of the fitted maximal effect; on the % scale 0 is the no-effect control and ±100 the full control effect
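FP read-out; VDR + SRC2-3 coactivator peptide; 23 nl compound by pintool; 2 h RT incubation; reagents held at 4 deg C, protected from light.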
FEN1 inh: blocks human flap endonuclease 1. Potency, µM (top dose mostly 114 µM), without a hit: at the highest dose activity change, negative = inhibition, usual class: inhibitors. Recombinant FEN1 flap cleavage, fluorescence, 15 min. AID 588795. 390,000 compounds, 0.35% hits. P39748; further: potency means the concentration at half of the fitted maximal effect; on the % scale 0 is the no-effect control and ±100 the full control effect; nearly all actives have a fitted effect of over 65% in size
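FEN1 at 10 nM, compound pretreatment for 15 min (room temperature), 50 nM final substrate to initiate; endpoint reads at 0 and 15 min; DMSO-only plates used as vehicle background.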
PLK1 PBD inh: PLK1 (human) polo-box domain binding inhibition; Plk1 PBD binding of FITC phosphopeptide, fluorescence polarization; Potency, µM, for inactives: max response, negative = inhibition, most hits filed as inhibitors; 360,000 compounds, 2.8% hits; AID 720504; P53350; further: potency means the concentration at half of the fitted maximal effect; series mostly up to about 57 µM; on the % scale 0 is the no-effect control and ±100 the full control effect; nearly all actives have a fitted effect of over 65% in size
ADP-Glo interf: ADP-Glo luciferase interference, PI5P4K counter-screen | AID 743285 | ADP-Glo detection counter-screen, luciferase luminescence, no enzyme | shares compounds with PI5P4K alpha inh | Potency, µM (top dose mostly 76.9 µM), for the others: top-dose activity change, negative = inhibition, usual class: inhibitors | 1,100 tested, under 10 active
The depositor's hits bear a star; ? = inconclusive; / = not tested or not shown; [ ] = remark or other dose. Unless noted, the call rests on the fitted dose curve; in most records, active means well fitted curve in the direction sought with a large enough effect; inconclusive means small, poorly fitted or top-dose-only effect, or another doubt; inactive means no such curve, though single readings can be large; an effect the other way counts as inactive or inconclusive.

SMILES | TCR act | WRN inhibitor | PI5P4K alpha inh | VDR inh | FEN1 inh | PLK1 PBD inh | ADP-Glo interf
CCC(C)n1c(SCC(=O)Nc2ccc3[nH]c(=O)[nH]c3c2)nc2ccccc2c1=O (stereo unspecified) | -4% | 1% | -50* | -8% | -24% | -22% | -1%
O=C(Nc1ccc2c(c1)OCO2)c1n[nH]c(=O)c2ccccc12 | 6% | -9% | -57* | -19% | 13% | -22% | 1%
CC1=CC(C)(C)Nc2ccc(OC(=O)c3ccco3)cc21 | / | -9% | / | -10% | -21% | -8% | /
Cn1c(N)c(C(C[N+](=O)[O-])c2ccccc2Cl)c(=O)n(C)c1=O (stereo unspecified) | -6% | -22% | 3 | ? | 9% | -7% | /
Cc1cc(-c2nc3c4c5c(sc4[nH]c(=O)n3n2)CCC5)c(C)o1 | -3% | ? | -59* | -22% | ? | ? | -6%
CC(C)C[C@@H](NC(=O)[C@H](Cc1ccccc1)NC(=O)c1cnccn1)B(O)O | / | / | / | -10% | / | / | /
COc1ccccc1CNc1nc(NCc2ccc3occc3c2)c2sccc2n1 | / | -8% | / | / | / | 4% | 1%
COc1ccccc1-c1nc2ccccc2n(CC(C)C)c1=O | / | -10% | -72* | / | / | 24µM* | -11%
CC1Cc2ccccc2N1C(=O)CNc1cccc(S(=O)(=O)N2CCCC2)c1 (stereo unspecified) | 3% | ? | -66* | 25µM* | -13% | 3.8µM* | -5%
CCC1CCCCN1C(=O)Cn1nc([N+](=O)[O-])c(Cl)c1C (stereo unspecified) | -2% | -4% | -50* | -17% | -1% | -14% | -1%
Cc1c(-c2cc(C(=O)O)on2)cnn1C | / | 3% | -51* | -12% | -4% | -12% | -10%
CCOC(=O)c1nnc2cc(-c3ccccc3)nn2c1C | 0% | -11% | 10 | 14% | 4% | -8% | /
O=C(NC1CCCCC1)C(c1ccnc2ccccc12)n1c(=O)c(-c2ccco2)nc2ccccc21 (stereo unspecified) | / | -6% | -78* | / | / | -14% | -5%
O=C(O)c1cc2c(N3CCC(Cc4ccccc4)CC3)ncnc2s1 | -5% | -5% | / | -21% | -6% | -16% | 3%
CCCOc1ccc(C(=O)Nc2ccc3oc(-c4ccc5ccccc5c4)nc3c2)cc1 | / | / | / | -8% | 3% | / | /
COc1ccc(-c2csc(NC(=O)c3ccccc3F)c2C(=O)O)cc1 | -4% | -13% | -51* | 0% | 3% | -6% | 0%
Cc1ccc(S(=O)(=O)c2cc(Nc3ccccc3)ccc2O)cc1 | 3% | -15% | -6 | -10% | ? | -30% | /
COc1ccccc1CNc1nc(Nc2cccc(-c3cnco3)c2)c2sccc2n1 | / | -16% | / | / | / | -4% | -3%
CC(C)(C)NC(=O)Nc1ccc(Cn2cc(C(F)(F)F)ccc2=O)cc1 | 1% | -15% | -55* | -29% | 0% | 24µM* | -1%
COC(=O)c1ccc2nc(C3CCCCC3)c(Cc3ccccc3C(F)(F)F)n2c1 | / | -10% | 3 | / | / | 3% | /
N#CCC(=O)Nc1sc2c(c1C(N)=O)CCCC2 | 0%[46.1 µM] | -25% | -26 | -23% | -17% | -5% | /
Cc1cc(O)ccc1Nc1cc(-c2cccc(N(C)C)c2)ncn1 | / | 5% | / | / | / | -9% | -6%
COc1cc2nc(COc3ccccc3[N+](=O)[O-])oc(=O)c2cc1OC | 1%[46.1 µM] | -5% | -57* | -17% | 1% | -22% | 2%
Cc1ccc(Nc2nc(-c3sc(N)nc3C)cs2)cc1 | 5% | -8% | -54* | 79µM* | 1% | ? | -3%
COc1cc(CNc2ccc(N3CCCC3)cc2)cc(Cl)c1OC | 5% | -12% | -66* | 5.6µM* | -18% | 21µM* | -4%
SMILES | TCR act | WRN inhibitor | PI5P4K alpha inh | VDR inh | FEN1 inh | PLK1 PBD inh | ADP-Glo interf
Cc1ccc(C(=O)OC(C(=O)Nc2ccc(Cl)cc2C(F)(F)F)c2ccccc2)cc1 (stereo unspecified) | 0%[46.1 µM] | -29% | 2 | 3% | 7% | -11% | /
COc1ccc(-c2cc(CNc3nc(NC(C)C)nc4cc(-c5ccccc5)sc34)on2)cc1 | / | 7%[57.1 µM] | / | / | / | 5% | -15%
Cc1cc2nc(-c3ccco3)c(Cc3cccc(Cl)c3)n2c(C)c1Br | / | -5% | -56* | / | / | ? | -1%
COc1ccc(N(C(=O)C2CSC(=O)C2)C(C(=O)NC(C)(C)C)c2ccncc2)cc1 (stereo unspecified) | 2% | 0% | -78* | -2% | 16% | -5% | 2%
CCOC(=O)CCC(=O)Nc1cc(S(=O)(=O)N2CCOCC2)ccc1N1CCCCC1 | 1% | 1% | -1 | 15% | -2% | -1% | /
COc1ccccc1NC(=O)CSc1oc(-c2ccc(F)cc2)nc1S(=O)(=O)c1ccc(Br)cc1 | / | / | / | 3% | 17% | / | /
COc1ccccc1NC(=O)CSc1nnc(NC(=O)NC2CCCCC2)s1 | / | / | / | 6% | -5% | / | /
COc1ccc(OC)c(NC(=O)CN(Cc2ccc(F)cc2)C2CCCCC2)c1 | -1% | -9% | -58* | -1% | 4% | 3% | -3%
N#Cc1c(SCC(=O)Nc2nccs2)sc2c(O)cc(=O)[nH]c12 | 2% | 56µM* | -94* | 25% | 45µM* | ? | 7%
O=C(NCc1ccco1)C1Cc2c(-c3cccc(F)c3)ccnc2O1 (stereo unspecified) | / | -3% | -65* | / | / | -11% | -4%
O=C(CCOc1ccccc1)NO | / | / | / | / | -2% | / | /
O=C(CSc1nncn1-c1ccccc1)Nc1ccc(N2CCOCC2)cc1 | 8% | ? | -56* | ? | 0% | 2.7µM* | 1%
COc1ccc2c(CC(=O)N3CCN(S(=O)(=O)c4ccc(F)cc4)CC3)coc2c1 | 12% | -28% | -53* | -10% | -10% | -12% | 2%
O=C(N/N=C1/CC2C=CCC12)c1cccs1 (stereo unspecified) | 2% | 8% | 2 | 17% | -2% | 0% | /
COc1ccc(-c2noc(-c3ccc(N4CCCC4)c([N+](=O)[O-])c3)n2)cc1 | / | / | / | 6% | 15% | / | /
Cc1ccc(C(=O)Nc2ccc3c4c(cccc24)CC3)cc1[N+](=O)[O-] | -1%[46.1 µM] | -15% | 0 | -22% | 5% | -3% | /
CCOC(=O)C1CCCN(C(=O)Cn2cnc3c2c(=O)n(C)c(=O)n3C)C1 (stereo unspecified) | -3% | 12% | / | 8% | -1% | -6% | /
Cc1ccc(C(=S)N2CCCCCC2)cc1 | / | -2% | -21 | ? | -1% | ? | /
CCN(CC)N=Nc1ccc(C(=O)O)cc1 | -6%[46.1 µM] | -4% | 4 | 41% | -3% | 5% | /

High-throughput results (PubChem)
